# Assay outcomes: PubChem BioAssay, National Center for Advancing Translational Sciences (NCATS)
# GPT2 inhibitor: inhibitors of human GPT2 alanine aminotransferase | Recombinant GPT2, coupled pyruvate oxidase/HRP Amplex Red fluorescence | Potency, µM (top dose mostly 57.7 µM), hits mostly inhibitors | hit rate 0.25% among 100,000; further: nearly all actives have a fitted effect of over 60% in size
# Target sequence (Q8TD30 whole entry, looked up): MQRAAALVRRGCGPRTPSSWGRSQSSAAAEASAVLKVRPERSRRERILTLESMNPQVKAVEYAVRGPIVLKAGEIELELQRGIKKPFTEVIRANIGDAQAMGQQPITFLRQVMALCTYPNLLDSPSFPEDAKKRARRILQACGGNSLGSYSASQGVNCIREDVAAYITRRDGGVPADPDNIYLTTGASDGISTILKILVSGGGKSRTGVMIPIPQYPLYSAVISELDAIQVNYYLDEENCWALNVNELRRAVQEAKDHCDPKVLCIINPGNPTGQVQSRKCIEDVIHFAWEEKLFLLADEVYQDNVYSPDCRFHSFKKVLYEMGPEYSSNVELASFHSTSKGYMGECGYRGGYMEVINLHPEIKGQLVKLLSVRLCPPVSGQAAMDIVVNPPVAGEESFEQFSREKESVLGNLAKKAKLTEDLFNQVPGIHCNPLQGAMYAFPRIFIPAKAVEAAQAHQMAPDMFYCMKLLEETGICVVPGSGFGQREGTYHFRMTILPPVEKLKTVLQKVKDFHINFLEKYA
#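 Fluorescence of coupled pyruvate oxidase/HRP/Amplex Red system (50uM Amplex, 30 min, dark) reports pyruvate formed by GPT2. Enzyme reaction: 10ng/uL GPT2, 2mM L-alanine, 250uM a-KG, 30 min room temperature, pH 7.5; 50uM AOA control.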
# HEK cytotox: HEK 293 cell cytotoxicity. Potency, µM (series often up to 115 µM), usual class: inhibitors. hit rate 6.6% among 94,000. HEK 293 viability, ATP luminescence (CellTiter-Glo), 48-72 h; further: nearly all actives have a fitted effect of over 60% in size
#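 CellTiter-Glo luminescence (cellular ATP) was read after 48 or 72 hr of compound exposure at 37 degree Celsius. Cells were HEK 293 plated at 250 cells/well.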
# FLuc inh-1: inhibitors of firefly (Photinus pyralis) luciferase; hit rate 2.5% among 76,000; Potency, µM (doses to about 115 µM), usual class: inhibitors; purified P. pyralis luciferase, luminescence, biochemical; P08659; further: nearly all actives have a fitted effect of over 65% in size
#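 Inhibitors were tested against purified firefly luciferase in a biochemical, low-substrate format (both substrates at 10uM) and luminescence measured with a CCD imager.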
# hNpr1 antagonist: blocks ANP-stimulated signaling of human Npr1 receptor | P16066 | HEK293 hNpr1 GloSensor cGMP, ANP-stimulated luminescence | Potency, µM (top dose mostly 46.3 µM), usual class: inhibitors | hit rate 1.6% among 76,000 | AID 1347048; calls by dose curve; further: nearly all actives have a fitted effect of over 60% in size
#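 Compound pre-incubated 30 min at room temperature on GloSensor-loaded HEK293 cells stably carrying hNpr1 and the pGS-40F cGMP biosensor. Stimulation uses hNppA at 0.1 nM final; luminescence is taken at baseline and 20 min post-agonist.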
# 3T3 cytotox: kills NIH 3T3 cells. NIH 3T3 viability, CellTiter-Glo ATP luminescence, 48-72 h. Potency, µM (titrated, usually from 96.7 µM), usual class: inhibitors. hit rate 4.3% among 94,000. AID 1345082; further: nearly all actives have a fitted effect of over 55% in size
#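 Cytotoxicity is measured as loss of cellular ATP: NIH 3T3 cells (400/well) are exposed to compound for 48 or 72 hr at 37 °C, then CellTiter-Glo luminescence is imaged after 10 min at room temperature.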
# FLuc SDR -ATP: binders stabilizing firefly luciferase, without ATP | shares compounds with FLuc inh-1 | hit rate 7.8% among 1,300 | Potency, µM (highest dose often 32.7 µM), usual class: activators | Purified FLuc-C-HiBiT, Nano-Glo HiBiT luminescence, no ATP; further: nearly all actives have a fitted effect of over 55% in size
# FLuc SDR ATP: stabilizes firefly luciferase with ATP present. purified FLuc-C-HiBiT + ATP, HiBiT complementation luminescence. Potency, µM (doses to about 32.7 µM), usual class: activators. shares compounds with FLuc inh-1. hit rate 8.7% among 1,300;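 further: signal reports ligand binding via conformational change of the enzyme rather than luciferase catalysis; nearly all actives have a fitted effect of over 55% in size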
# FLuc inh-2: blocks firefly luciferase enzymatic activity; shares compounds with FLuc inh-1; purified FLuc-C-HiBiT enzyme, luciferin luminescence; Potency, µM (top dose mostly 32.7 µM), actives largely listed as inhibitors; hit rate 42% among 1,300; further: nearly all actives have a fitted effect of over 70% in size
# A number is an active result; . = inactive; ? = inconclusive; / = not tested or not shown. Compounds with a hit are over-represented: about 10% of the library has one in this group of screens. Unless noted, the call rests on the fitted dose curve; in most records, active means well fitted curve in the direction sought with a large enough effect; inconclusive means small, poorly fitted or top-dose-only effect, or another doubt; inactive means no such curve, though single readings can be large; an effect the other way counts as inactive or inconclusive.
SMILES,GPT2 inhibitor,HEK cytotox,FLuc inh-1,hNpr1 antagonist,3T3 cytotox,FLuc SDR -ATP,FLuc SDR ATP,FLuc inh-2
Cc1cccc(NC(=O)Cn2c(=O)n(-c3ccccc3)c(=O)c3c2cc(C)n3C)c1,.,.,.,.,.,/,/,/
O=C(COc1ccc(Cl)cc1)Nc1ccc(-c2nc3ccccc3s2)c(O)c1,/,/,/,/,/,.,.,.
O=C(Nc1cccc(-c2nc3ccccc3[nH]2)c1)c1ccccc1F,/,/,/,/,/,.,.,?
O=c1[nH]c(C2CCCN(Cc3ccc(F)cc3)C2)nn1-c1ccccc1 (stereo unspecified),?,.,.,.,.,/,/,/
Cc1cc(OCC(=O)O)c(C)c2c1CC[C@@H]([C@H](C)C(=O)N1CCC(O)CC1)C2,.,.,.,.,.,/,/,/
C=C[C@H]1[C@H](O[C@@H]2O[C@H](CO)[C@@H](O)[C@H](O)[C@H]2O)OC=C(C(=O)OC)[C@H]1C/C=C(/C=O)[C@@H]1C(C(=O)OC)=CO[C@@H](O[C@@H]2O[C@H](CO)[C@@H](O)[C@H](O)[C@H]2O)[C@@H]1C=C,.,/,/,/,/,/,/,/
O=C(O)COCC(=O)N[C@H]1CCN2C(=O)c3cc(/C=C/c4ccccc4)ccc3NC(=O)[C@H]12,.,.,7.94µM,.,.,.,?,?
COCCN1C(=O)CS(=O)(=O)C12CCN(C(=O)CCc1cccc(OC)c1)CC2,.,.,.,.,?,/,/,/
Brc1ccccc1-c1nc(-c2ccccc2)no1,/,/,/,/,/,.,?,3.5µM
COc1ccc(NC(=O)N2CCc3c(C(=O)Nc4ccc5c(c4)OCO5)cccc32)cc1,.,?,2.8µM,13µM,.,.,1.2µM,0.88µM
COCCn1cnc2ccc(Nc3ccc(C(F)(F)F)cc3)nc2c1=O,.,?,.,.,?,/,/,/
COc1cccc(CNC(=O)c2nc3cccnc3n(Cc3ccccc3)c2=O)c1,.,?,/,/,?,/,/,/
COc1cccc(-c2noc(Nc3ccc4c(c3)OCCO4)n2)c1,?,?,0.316µM,5.01µM,.,?,?,1.57µM
Cc1ccc2nc(-c3ccc(N)cc3)sc2c1S(=O)(=O)O,/,/,/,/,/,?,?,2.48µM
CCCCCCCCc1ccc(CCC(N)(CO)CO)cc1,.,/,/,/,/,/,/,/
CC(=O)NC1(C)CCN(Cc2ccc(-c3ccc4c(ccn4C)c3)cc2)C1 (stereo unspecified),.,?,4.5µM,?,?,.,?,7.2µM
CCOc1ccc(C(=O)NC2CCN(c3cc(-c4ccccc4)[nH]n3)CC2)cc1OCC,.,?,.,.,.,/,/,/
CCN1c2cc(C(=O)Nc3ccc4c(c3)OCCO4)ccc2C(=O)N2CCCCC21 (stereo unspecified),.,?,11µM,.,25µM,.,?,9.9µM
CCCc1noc(-c2cn(C3CCN(C(=O)c4ccco4)CC3)nn2)n1,.,.,.,.,?,/,/,/
COc1cccc(-c2noc(Nc3ccc4c(c3)OCO4)n2)c1,.,?,2µM,?,?,.,?,6.24µM
CCNC(=O)N1CC(Oc2ccc(-c3nc(-c4ccccc4)no3)cc2)C1,.,?,0.631µM,0.251µM,.,.,.,?
Nc1nc2c([nH]c(=S)n2C2OC(CO)C(O)C2O)c(=O)[nH]1 (stereo unspecified),/,/,/,/,/,.,.,2.5µM
COc1cccc(Nc2ccc3c(n2)C(C)(C(=O)NCc2cccs2)CN(C)C3)c1 (stereo unspecified),.,?,.,.,?,/,/,/
COc1ncccc1Nc1cnc2ccc(-c3ccc(F)cc3)nn12,?,?,.,.,?,/,/,/
Cc1noc(C)c1-c1cn(C)c(=O)n2cc(COc3ccc(Cl)cc3)nc12,.,?,.,.,?,/,/,/
SMILES,GPT2 inhibitor,HEK cytotox,FLuc inh-1,hNpr1 antagonist,3T3 cytotox,FLuc SDR -ATP,FLuc SDR ATP,FLuc inh-2
c1ccc(-c2noc(-c3cncnc3NCc3ccc4c(c3)OCO4)n2)cc1,.,.,?,.,.,/,/,/
CN1CCCC2(Cc3ccccc3CN(C(=O)CCCC(=O)O)C2)C1 (stereo unspecified),.,.,/,/,.,/,/,/
Cc1ccc(-c2nc3ccccc3s2)cc1NC(=O)COc1ccccc1,/,/,/,/,/,.,.,.
Cc1c(NC(=O)Cc2ccccc2)cccc1-c1nc2ccccc2s1,/,/,/,/,/,?,.,?
CCOC(=O)C1(Cc2ccccc2F)CCCN(C(=O)C2=C(C)OCCO2)C1 (stereo unspecified),.,?,.,.,.,/,/,/
COc1cccc(C(=O)N2CCCC(C(=O)N3CCC(c4ccccc4)CC3)C2)c1 (stereo unspecified),.,?,/,/,.,/,/,/
Cc1ccc2c(c1)sc1nc(-c3cc4ccccc4oc3=O)cn12,/,/,/,/,/,.,?,0.25µM
CC(=O)Nc1ccc(C(=O)N2CCC3(CC2)CC(N[S+](C)(=O)[O-])c2ccccc23)cc1 (stereo unspecified),.,.,/,/,.,/,/,/
CC(=O)N1CCCn2nc(C)c(-c3ccccc3OCc3ccccc3)c21,.,?,.,.,?,/,/,/
CC(=O)N1CCC(COc2ccc3c(cnn3CC[S+](C)(=O)[O-])c2)CC1,.,.,?,.,?,/,/,/
Fc1ccc(Nc2ncc(-c3cccnc3)c3c2OCC3)cc1,.,.,11µM,.,?,.,.,?
CC(=O)Nc1ccc(S(=O)(=O)N2C[C@@H]3C[C@H](C2)c2c(-c4ccc(Cl)cc4)ccc(=O)n2C3)cc1,.,.,.,.,.,/,/,/
NS(=O)(=O)c1ccc(CCNC(=O)c2cc(-c3ccc[nH]3)n[nH]2)cc1,.,.,.,.,.,/,/,/
O=C(O)c1ccc(-c2ccc(N3CCCCCC3)nc2)cc1,.,.,4.47µM,.,?,?,?,2.48µM
CCCC(=O)N1CC2CC(C1)[C@H]1CCCC(=O)N1C2 (stereo partly specified),.,.,.,.,.,/,/,/
COc1ccc(OCC(=O)Nc2cccc(-c3nc4ccccc4s3)c2C)cc1,/,/,/,/,/,.,.,7.85µM
Cc1[nH]c2c(F)cccc2c1CC(=O)NC1CC(c2cc(=O)[nH]c(N)n2)C1 (stereo unspecified),.,.,.,.,.,/,/,/
O=C(CCc1ccccc1)N1CCC2OCCN(Cc3ccccc3F)C(=O)C2C1 (stereo unspecified),.,?,.,.,?,/,/,/
